Measurements: ChEMBL document CHEMBL3988442, “University of Dundee, Small-Polar-MMV Screening Library” (2021)
For some assays here: Results with a measured potency or affinity are listed apart.

How the values were obtained:
Set-up in all cases: scale not given: direction of the effect not stated beside the values
[1] = target: Protein translocase subunit SecA (Escherichia coli (strain K12)) (UniProt P10408); test: Assay to Identify E. coli SecA ATPase Inhibitors; assay type: functional; details: 30 µM
[2] = target: T1, Ubiquitin-activating enzyme e1, putative (Leishmania donovani (strain BPK282A1)) (UniProt E9BSI1); test: Leishmania donovani Ubiquitin Activating Enzyme (LdE1); assay type: functional; details: 30 µM
T1 sequence (whole entry): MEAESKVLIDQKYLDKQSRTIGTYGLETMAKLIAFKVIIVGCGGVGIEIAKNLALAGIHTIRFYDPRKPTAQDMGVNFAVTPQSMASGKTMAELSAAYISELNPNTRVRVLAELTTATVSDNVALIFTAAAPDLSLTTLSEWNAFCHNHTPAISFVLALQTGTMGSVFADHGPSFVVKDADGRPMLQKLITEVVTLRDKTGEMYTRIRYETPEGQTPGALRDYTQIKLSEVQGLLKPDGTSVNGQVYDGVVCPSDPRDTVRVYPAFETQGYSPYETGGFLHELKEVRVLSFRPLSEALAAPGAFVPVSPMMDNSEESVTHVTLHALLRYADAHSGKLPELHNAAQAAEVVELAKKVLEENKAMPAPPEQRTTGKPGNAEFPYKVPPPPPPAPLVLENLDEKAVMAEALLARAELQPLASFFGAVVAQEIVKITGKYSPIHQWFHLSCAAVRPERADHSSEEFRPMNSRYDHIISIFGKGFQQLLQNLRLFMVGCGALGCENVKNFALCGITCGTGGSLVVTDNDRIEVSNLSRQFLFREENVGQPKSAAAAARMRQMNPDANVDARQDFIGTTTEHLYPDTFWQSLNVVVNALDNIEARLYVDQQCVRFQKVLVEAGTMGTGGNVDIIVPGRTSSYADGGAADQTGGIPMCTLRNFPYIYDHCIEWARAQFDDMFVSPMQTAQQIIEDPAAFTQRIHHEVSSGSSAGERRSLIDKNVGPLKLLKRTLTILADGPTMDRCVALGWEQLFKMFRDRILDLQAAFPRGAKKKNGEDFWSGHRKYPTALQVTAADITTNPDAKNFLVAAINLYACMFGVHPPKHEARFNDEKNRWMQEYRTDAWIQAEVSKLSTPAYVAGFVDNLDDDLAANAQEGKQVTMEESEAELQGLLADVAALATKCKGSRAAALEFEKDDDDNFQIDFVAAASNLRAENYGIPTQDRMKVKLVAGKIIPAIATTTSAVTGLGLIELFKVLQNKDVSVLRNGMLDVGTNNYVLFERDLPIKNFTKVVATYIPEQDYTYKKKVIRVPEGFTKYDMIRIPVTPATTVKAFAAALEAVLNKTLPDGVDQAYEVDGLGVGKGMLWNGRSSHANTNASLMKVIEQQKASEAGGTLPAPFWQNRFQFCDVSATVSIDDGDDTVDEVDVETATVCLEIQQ

[3] = target: AMP-activated protein kinase, AMPK (Homo sapiens) (UniProt P54646+O43741+P54619+Q9UGJ0+Q9Y478+Q13131+Q9UGI9); test: AMP-dependent Kinase enzyme assay. An in vitro enzyme assay that detects ADP turnover that is directly proportional to AMPK activity. This uses naive AMPK that is activated during the assay with MK-8722; assay type: functional; details: 30 µM
[4] = target: Sialic acid-binding Ig-like lectin 9 (Homo sapiens) (UniProt Q9Y336); test: Hs-Siglec9 ALPHAscreen SOP 20170721; details: 10 µM
[5] = tested on: Trypanosoma cruzi; test: Trypanosoma cruzi phosphomannomutase and mannose-1-phosphate guanylyltransferase assay; assay type: functional; details: 10 µM
[6] = target: T2, Arginase-2, mitochondrial (Homo sapiens) (UniProt P78540); test: in vitro enzyme assay to detect the production of urea directly proportional to the activity of Arginase II; assay type: functional; details: 33.3 µM; further: in the data most compounds retested in dose-response had high values
T2 sequence (whole entry): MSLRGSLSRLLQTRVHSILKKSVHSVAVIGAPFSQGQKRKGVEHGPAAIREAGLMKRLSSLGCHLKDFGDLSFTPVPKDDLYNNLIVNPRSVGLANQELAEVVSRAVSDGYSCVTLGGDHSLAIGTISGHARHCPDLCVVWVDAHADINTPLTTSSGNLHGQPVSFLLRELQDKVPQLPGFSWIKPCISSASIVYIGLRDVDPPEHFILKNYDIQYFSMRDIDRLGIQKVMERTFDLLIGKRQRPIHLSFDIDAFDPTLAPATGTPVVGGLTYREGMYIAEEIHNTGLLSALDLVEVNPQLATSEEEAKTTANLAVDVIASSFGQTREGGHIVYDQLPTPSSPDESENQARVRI

[7] = target: T3, Proteasome subunit beta (Trypanosoma cruzi) (UniProt O96673); test: Trypanosoma cruzi proteasome chymotrypsin-like activity (TcProtChymo) assay.; further: in the data most compounds retested in dose-response had high values; assay type: functional; details: 9.37 µM
T3 sequence (whole entry): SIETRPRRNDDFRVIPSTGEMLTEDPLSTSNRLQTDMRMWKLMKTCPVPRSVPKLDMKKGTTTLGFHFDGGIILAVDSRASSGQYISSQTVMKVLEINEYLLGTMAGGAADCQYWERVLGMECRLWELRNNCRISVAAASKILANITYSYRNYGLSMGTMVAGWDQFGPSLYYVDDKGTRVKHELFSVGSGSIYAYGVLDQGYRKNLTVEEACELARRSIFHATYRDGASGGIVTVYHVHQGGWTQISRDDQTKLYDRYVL

[8] = species on record: Homo sapiens; test: To identify inhibition of the IFN signalling (Jak-Stat) pathway via expression of an eGFP reporter gene under the control of an IFN-stimulated response element (ISRE) containing MxA promoter.; assay type: functional; details: 30 µM
[9] = target: T4, Tyrosyl-tRNA synthetase, putative (Trypanosoma cruzi (strain CL Brener)) (UniProt Q4DSP6); test: Trypanosoma cruzi tyrosyl tRNA synthetase (TcYRS) _High Tyrosine SOP; assay type: functional; details: 30 µM; further: in the data most compounds retested in dose-response had high values
T4 sequence (whole entry): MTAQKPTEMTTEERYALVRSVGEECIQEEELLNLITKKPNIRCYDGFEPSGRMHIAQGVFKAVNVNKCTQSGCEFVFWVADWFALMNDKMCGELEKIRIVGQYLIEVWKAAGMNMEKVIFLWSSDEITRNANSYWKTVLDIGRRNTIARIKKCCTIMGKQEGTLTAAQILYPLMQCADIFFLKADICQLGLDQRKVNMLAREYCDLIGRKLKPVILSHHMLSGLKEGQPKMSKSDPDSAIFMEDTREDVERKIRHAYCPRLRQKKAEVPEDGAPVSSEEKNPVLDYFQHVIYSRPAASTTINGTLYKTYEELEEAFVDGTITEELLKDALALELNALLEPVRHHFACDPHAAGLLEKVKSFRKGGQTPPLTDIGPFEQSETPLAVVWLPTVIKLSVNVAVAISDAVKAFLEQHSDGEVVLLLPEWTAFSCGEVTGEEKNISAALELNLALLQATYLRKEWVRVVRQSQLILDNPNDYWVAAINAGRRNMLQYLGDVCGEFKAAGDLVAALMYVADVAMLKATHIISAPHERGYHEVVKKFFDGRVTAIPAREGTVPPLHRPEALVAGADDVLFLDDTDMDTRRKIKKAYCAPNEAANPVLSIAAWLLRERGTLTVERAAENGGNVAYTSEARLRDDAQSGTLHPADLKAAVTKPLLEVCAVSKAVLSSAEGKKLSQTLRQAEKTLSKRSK

[10] = target: T4, Tyrosyl-tRNA synthetase, putative (Trypanosoma cruzi (strain CL Brener)); test: Trypanosoma cruzi tyrosyl tRNA synthetase (TcYRS) SOP; assay type: functional; details: 30 µM
[11] = target: Chromo domain-containing protein 1 (Saccharomyces cerevisiae (strain ATCC 204508 / S288c) (Baker's yeast)) (UniProt P32657); test: ScCHD-1 Enzyme Inhibition Assay; assay type: functional; details: 30 µM; further: in the data most compounds retested in dose-response had high values
Chain of Chromo domain-containing protein 1 (Saccharomyces cerevisiae (strain ATCC 204508 / S288c) (Baker's yeast)) (P32657 whole entry, the tested form may be a part): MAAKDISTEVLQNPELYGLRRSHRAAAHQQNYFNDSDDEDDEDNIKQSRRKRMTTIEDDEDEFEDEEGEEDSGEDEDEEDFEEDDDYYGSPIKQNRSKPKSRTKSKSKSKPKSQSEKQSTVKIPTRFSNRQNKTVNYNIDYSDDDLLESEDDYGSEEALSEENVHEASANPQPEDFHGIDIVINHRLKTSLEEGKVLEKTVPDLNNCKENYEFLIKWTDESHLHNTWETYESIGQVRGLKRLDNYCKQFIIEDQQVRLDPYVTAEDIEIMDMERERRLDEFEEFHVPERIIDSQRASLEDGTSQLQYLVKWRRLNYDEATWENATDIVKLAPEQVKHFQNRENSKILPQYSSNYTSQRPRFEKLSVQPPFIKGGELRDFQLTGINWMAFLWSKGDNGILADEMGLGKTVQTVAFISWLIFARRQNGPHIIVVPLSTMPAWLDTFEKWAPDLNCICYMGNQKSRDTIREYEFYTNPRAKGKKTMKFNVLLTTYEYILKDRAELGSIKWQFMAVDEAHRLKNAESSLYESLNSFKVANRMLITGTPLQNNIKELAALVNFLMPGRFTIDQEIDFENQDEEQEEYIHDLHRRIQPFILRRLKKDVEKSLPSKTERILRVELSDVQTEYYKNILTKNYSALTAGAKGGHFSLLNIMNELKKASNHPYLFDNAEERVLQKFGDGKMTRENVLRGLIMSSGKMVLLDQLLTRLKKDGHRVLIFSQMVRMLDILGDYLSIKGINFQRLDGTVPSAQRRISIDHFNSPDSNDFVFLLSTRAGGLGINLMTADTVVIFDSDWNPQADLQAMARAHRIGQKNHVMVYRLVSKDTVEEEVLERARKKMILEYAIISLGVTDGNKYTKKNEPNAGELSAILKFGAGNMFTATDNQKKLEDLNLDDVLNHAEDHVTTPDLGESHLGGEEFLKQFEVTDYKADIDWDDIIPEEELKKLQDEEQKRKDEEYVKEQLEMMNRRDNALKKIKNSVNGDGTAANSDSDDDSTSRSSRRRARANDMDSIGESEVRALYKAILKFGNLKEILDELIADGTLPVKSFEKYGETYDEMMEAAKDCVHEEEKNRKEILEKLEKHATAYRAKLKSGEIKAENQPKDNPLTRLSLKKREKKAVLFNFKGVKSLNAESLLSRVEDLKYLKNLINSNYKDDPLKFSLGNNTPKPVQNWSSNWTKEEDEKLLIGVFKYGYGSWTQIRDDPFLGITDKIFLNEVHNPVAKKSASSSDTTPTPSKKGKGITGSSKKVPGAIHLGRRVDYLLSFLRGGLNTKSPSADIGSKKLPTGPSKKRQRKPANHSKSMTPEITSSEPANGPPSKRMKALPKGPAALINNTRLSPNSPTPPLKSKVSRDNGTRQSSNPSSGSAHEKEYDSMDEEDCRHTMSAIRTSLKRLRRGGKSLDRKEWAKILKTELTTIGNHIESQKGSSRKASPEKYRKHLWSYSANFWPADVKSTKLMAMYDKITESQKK

Chain of Protein translocase subunit SecA (Escherichia coli (strain K12)) (P10408 whole entry): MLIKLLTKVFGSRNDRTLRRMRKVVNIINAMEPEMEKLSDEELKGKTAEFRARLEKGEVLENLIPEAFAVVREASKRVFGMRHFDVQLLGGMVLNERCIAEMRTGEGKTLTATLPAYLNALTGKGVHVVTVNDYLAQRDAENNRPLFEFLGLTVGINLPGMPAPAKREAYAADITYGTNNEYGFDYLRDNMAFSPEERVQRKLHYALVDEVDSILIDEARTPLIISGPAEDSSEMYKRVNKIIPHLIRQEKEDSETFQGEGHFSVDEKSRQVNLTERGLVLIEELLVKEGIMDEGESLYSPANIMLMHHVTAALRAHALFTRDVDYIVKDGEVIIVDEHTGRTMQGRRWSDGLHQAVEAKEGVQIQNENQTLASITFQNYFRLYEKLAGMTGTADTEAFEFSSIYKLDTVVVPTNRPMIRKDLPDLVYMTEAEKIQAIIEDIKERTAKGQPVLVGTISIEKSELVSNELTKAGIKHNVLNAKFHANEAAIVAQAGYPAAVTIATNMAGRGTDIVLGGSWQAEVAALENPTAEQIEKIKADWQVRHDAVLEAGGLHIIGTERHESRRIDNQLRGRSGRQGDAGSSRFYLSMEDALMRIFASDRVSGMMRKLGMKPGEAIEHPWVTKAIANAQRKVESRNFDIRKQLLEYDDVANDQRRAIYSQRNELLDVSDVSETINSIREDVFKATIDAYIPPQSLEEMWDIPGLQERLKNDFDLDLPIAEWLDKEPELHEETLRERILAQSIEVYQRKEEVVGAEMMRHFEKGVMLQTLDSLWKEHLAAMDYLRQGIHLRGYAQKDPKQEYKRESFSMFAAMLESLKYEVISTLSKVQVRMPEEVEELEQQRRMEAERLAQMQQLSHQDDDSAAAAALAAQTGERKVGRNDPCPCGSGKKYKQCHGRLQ
Chain of Sialic acid-binding Ig-like lectin 9 (Homo sapiens) (Q9Y336 whole entry): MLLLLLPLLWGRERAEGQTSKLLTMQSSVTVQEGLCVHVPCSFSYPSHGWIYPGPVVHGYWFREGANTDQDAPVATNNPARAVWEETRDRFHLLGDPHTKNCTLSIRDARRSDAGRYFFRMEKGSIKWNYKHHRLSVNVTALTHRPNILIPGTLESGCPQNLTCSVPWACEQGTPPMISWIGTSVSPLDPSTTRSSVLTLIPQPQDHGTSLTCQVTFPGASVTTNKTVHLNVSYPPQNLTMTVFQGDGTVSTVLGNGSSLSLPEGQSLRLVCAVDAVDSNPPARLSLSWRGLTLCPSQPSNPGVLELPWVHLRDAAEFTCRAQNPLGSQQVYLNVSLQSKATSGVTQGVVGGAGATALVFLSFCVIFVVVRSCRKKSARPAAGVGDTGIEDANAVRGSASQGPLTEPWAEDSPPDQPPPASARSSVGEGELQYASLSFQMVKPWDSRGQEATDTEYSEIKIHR

Compound | Percent Effect [1] | Percent Effect [2] | Percent Effect [3] | Percent Effect [4] | Percent Effect [5] | Percent Effect [6] | Percent Effect [7] | Percent Effect [8] | Percent Effect [9] | Percent Effect [10] | Percent Effect [11]
CC(=O)N(Cc1ncc(C(C)C)o1)C1CCN(CCn2cccn2)C1 (configuration not stated) | 0.67% | 10.8% | -13.2% | 0.985% | 2.69% | 0.924% | 18.9% | -1.48% | 14.8% | 1.22% | -4.25%
CCN(Cc1ccc(OC)c(F)c1)C(=O)c1ccc(C)[nH]c1=O | -3.17% | 10.5% | 2.62% | 9.42% | -0.188% | 2.3% | 4.68% | 8.35% | 8.33% | 19.5% | -8.67%
CCc1ccc(CN2C[C@@H]3OCCN(c4ccnc(N(C)C)n4)[C@@H]3C2)o1 | -1.43% | 5.48% | -0.72% | 13.7% | 1.98% | -13.6% | 7.28% | 82.1% | 5.21% | -3.7% | -4.54%
COc1cccc(OCC(=O)NS(=O)(=O)c2ccc(C)s2)c1 | -3.05% | 15.2% | -2.9% | -5.56% | 5.19% | 5.32% | 10.4% | 15.6% | 2.46% | 16.5% | -4.35%
COCc1noc(-c2ccc(N(C)Cc3cc(C)no3)nc2)n1 | -1.27% | 0% | -1.25% | 9.06% | 5.79% | 10.9% | 6.9% | 17.1% | 5.82% | 7.32% | -6.04%
CC1CCN(Cn2nc(-c3ccc(F)cc3)oc2=O)CC1 | -2.94% | 18.2% | 4.52% | -5.3% | -7.12% | 2.13% | 6.42% | 33% | 5.83% | 7.32% | -12.6%
Cc1csc(CNC(=O)NC2CCN(c3ncccn3)CC2)n1 | -4.13% | 11% | -4.87% | 16.2% | 4.37% | -3.19% | 12.6% | 5.21% | 10.4% | 25.9% | -3.12%
O=C(Nc1cccc(Cl)c1)c1nn(C2CCS(=O)(=O)C2)c2c1CCCC2 (configuration not stated) | -5% | -7.89% | 10.5% | 6.51% | -1.27% | -3.55% | 12.4% | -5.46% | -1.06% | 2.6% | -5.58%
COc1ccc(-c2nc(CN3CC(n4cc(C)cn4)C3)no2)cc1 | -4.92% | 10.4% | -1.25% | 16.8% | 4.03% | 88.3% | 12% | 12.7% | 6.45% | 21% | -9.02%
Cc1nc(C2CCCN(C(=O)C(C)(C)n3cc(Cl)cn3)C2)no1 (configuration not stated) | -1.25% | 3.8% | -0.545% | 3.13% | 2.77% | 3.23% | 0.343% | -9.61% | 6.25% | 7.59% | -13.7%
Cc1cccnc1CNc1cc(N2CCCC2CO)ncn1 (configuration not stated) | -2.07% | 2.6% | -9.88% | 14.4% | 2.25% | -3.56% | 8.11% | 11.7% | 2.91% | 9.76% | -6.83%
CC(C)C1CN(C(=O)c2ccc(N3CCCC3)nc2)CCS1 (configuration not stated) | -4.92% | 2.6% | 0.107% | 2.6% | -0.492% | 0% | -1.17% | -12.6% | 4.3% | 6.17% | -1.7%
CC(C)c1nc(C2CCCN2C(=O)c2cnc[nH]2)no1 (configuration not stated) | -7.47% | 8.11% | 3.18% | 5.28% | -6.96% | 0.554% | -5.75% | 23.2% | 0% | 1.22% | 4.79%
N#Cc1ccc(CNC(=O)NC2CCN(CC(F)F)CC2)cc1 | -5.31% | 2.7% | 0.0143% | 20.2% | 10.8% | -2.23% | 12.3% | 8.62% | 4.3% | 16.1% | -4.65%
Cc1cc(C)n(CC(=O)NC(Cc2ccsc2)c2ccccn2)c(=O)n1 (configuration not stated) | -10.3% | 12.2% | -6.03% | 12.5% | 8.5% | -4.87% | 9.2% | -8.13% | 5.38% | 11.7% | -22.9%
Cc1nc(C)n(C2CCCN(C(=O)c3cc4ccccc4n3C)C2)n1 (configuration not stated) | -3.87% | 7.79% | -8.41% | 1.64% | 5.78% | 0.632% | 6.71% | 17.1% | 7.62% | 9.41% | -16.3%
CCN(CCNC(=O)c1ccccc1Br)C1CC1 | -1.99% | -6.33% | -0.476% | -1.28% | -0.923% | 7.53% | 10.3% | 5.43% | 1.04% | -10.1% | -18%
O=C(Cc1ccsc1)NCC1OCCc2cn(CC3CC3)nc21 (configuration not stated) | -2.34% | 7.79% | 4.36% | -0.104% | -3.06% | 4.52% | 9.92% | 10.1% | 8.47% | 8.97% | -0.722%
COCCN1C[C@@H]2CCCO[C@@H]2[C@H](N(C)Cc2ccco2)C1 | -2.66% | 10.7% | 1.93% | -6.59% | 2.56% | 50.6% | 11% | 16.7% | 7.45% | 16.7% | -2.07%
Cc1nc2ccccc2c(=O)n1CCC(=O)N1CCNC(=O)C1 | -4.53% | 10.5% | 6.29% | 11.3% | 0.94% | 0% | 3.51% | 2.72% | 4.41% | 9.76% | -6.93%
c1cnc2c(C3CCN(Cc4ccsc4)CC3)n[nH]c2n1 | -4.33% | 20.3% | 10.3% | -8.48% | 5.14% | -1.62% | 17.9% | 18.2% | 3.23% | 9.09% | 20.2%
CC(C)N(C)CC(=O)NC1CCc2nccn2C1 (configuration not stated) | -0.518% | -5.33% | 4.88% | -4.8% | -4.38% | -5.21% | 3.14% | 31.6% | -2.73% | -6.17% | 2.61%
